“And” between values parts separate entries of the source, which are not always exact repeats. Identical values can stand only once. Among all 5,500 compounds or so, about 2,000 (36%) were called active. Not shown: some 18% with an inconclusive outcome. Rule as the data show it: active = normalized growth mostly below about 0.91 (no sharp cut-off); inconclusive = no clear call, values can overlap the other calls; inactive = mostly above about 0.92. Some of the results follow.
Test: chemical genetic growth profiling, strain panel (AID 1159580);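 also: tested at 20 µM; growth read once vehicle control cultures reached saturation at 30 °C; 1 = growth at the plate median or of vehicle wells; lower values mean less growth of the strain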
Conditions: S. cerevisiae deletion strains, growth OD

Measured: normalized growth

CC(=O)O[C@@H]1CC2C(C)(C)C(=O)C=C[C@]2(C)C2CC[C@@]3(C)[C@H](c4ccoc4)OC(=O)[C@H]4O[C@]43[C@@]21C (stereo partly drawn)
inactive: locus YAL021C, strain ccr4, hits give low values 1.03 | locus YAL026C, strain drs2, hits give low values 0.99 | locus YAL030W, strain snc1, hits give low values 0.997 | locus YBL061C, strain skt5, hits give low values 1.01 | locus YBR009C, strain hhf1, hits give low values 0.981 | locus YBR021W, strain FUR4, hits give low values 0.983 | locus YBR023C, strain chs3, hits give low values 1.01 | locus YBR171W, strain sec66, hits give low values 0.982 | locus YBR229C, strain ROT2, hits give low values 0.997 | locus YBR231C, strain swc5, hits give low values 1 | locus YBR279W, strain paf1, hits give low values 1.01 | locus YCL011C, strain gbp2, hits give low values 0.994 | locus YCL016C, strain dcc1, hits give low values 1.02 | locus YCL029C, strain bik1, hits give low values 0.999 | locus YCL061C, strain MRC1, hits give low values 0.972 | locus YCL069W, strain vba3, hits give low values 0.968 | locus YCR088W, strain abp1, hits give low values 0.98 | locus YDL005C, strain med2, hits give low values 0.981 | locus YDL035C, strain GPR1, hits give low values 1 | locus YDL040C, strain nat1, hits give low values 0.998 | locus YDL074C, strain BRE1, hits give low values 0.988 | locus YDL101C, strain DUN1, hits give low values 1.01 | locus YDL134C, strain PPH21, hits give low values 0.997 | locus YDL185W, strain tfp1, hits give low values 1.01 | locus YDL192W, strain arf1, hits give low values 0.991 | locus YDR001C, strain nth1, hits give low values 0.972 | locus YDR069C, strain doa4, hits give low values 1 | locus YDR101C, strain arx1, hits give low values 0.984 | locus YDR137W, strain rgp1, hits give low values 0.95 | locus YDR159W, strain sac3, hits give low values 0.949 | locus YDR162C, strain NBP2, hits give low values 0.996 | locus YDR195W, strain ref2 1.02 | locus YDR297W, strain sur2, hits give low values 1.01 | locus YDR318W, strain mcm21, hits give low values 0.994 | locus YDR334W, strain swr1, hits give low values 1.02 | locus YDR335W, strain msn5, hits give low values 1.02 | locus YDR388W, hits give low values 0.994 | locus YDR392W, strain spt3, hits give low values 0.831 | locus YDR502C, strain sam2, hits give low values 0.981 | locus YEL003W, strain gim4, hits give low values 0.95 | locus YEL037C, strain rad23, hits give low values 0.973 | locus YEL061C, strain CIN8 (second series), hits give low values 0.973 | locus YEL061C, strain CIN8, hits give low values 0.996 | locus YER015W, strain faa2, hits give low values 1.01 | locus YER016W, strain bim1, hits give low values 1 | locus YER110C, hits give low values 0.997 | locus YER111C, strain swi4, hits give low values 0.985 | locus YER155C, strain BEM2 (second series), hits give low values 1 | locus YER155C, strain BEM2, hits give low values 1 | locus YER167W, strain BCK2, hits give low values 1.01 | locus YFR010W, strain ubp6, hits give low values 0.966 | locus YGL078C, strain dbp3, hits give low values 0.994 | locus YGL086W, strain mad1, hits give low values 1.01 | locus YGL167C, strain pmr1, hits give low values 1 | locus YGL173C, strain kem1, hits give low values 0.976 | locus YGL227W, strain vid30, hits give low values 0.961 | locus YGL240W, strain doc1, hits give low values 1.01 | locus YGL248W, strain PDE1, hits give low values 1 | locus YGL253W, strain hxk2, hits give low values 1.02 | locus YGR078C, strain PAC10, hits give low values 1.01 | locus YGR135W, strain pre9, hits give low values 0.998 | locus YGR252W, strain gcn5, hits give low values 0.993 | locus YHR013C, strain ard1, hits give low values 0.987 | locus YHR027C, strain rpn1, hits give low values 1.01 | locus YHR030C, strain SLT2, hits give low values 1.01 | locus YHR079C, strain IRE1 (second series), hits give low values 0.988 | locus YHR079C, strain IRE1, hits give low values 0.994 | locus YHR094C, strain hxt1, hits give low values 0.993 | locus YHR129C, strain ARP1, hits give low values 1 | locus YHR142W, strain chs7, hits give low values 0.987 | locus YHR200W, strain rpn10, hits give low values 0.997 | locus YIL066C, strain RNR3, hits give low values 1 | locus YIL073C, strain SPO22, hits give low values 0.969 | locus YIL125W, strain kgd1, hits give low values 0.994 | locus YIR030C, strain dcg1, hits give low values 0.989 | locus YJL092W, strain hpr5, hits give low values 0.992 | locus YJL095W, strain BCK1 (second series), hits give low values 1.02 | locus YJL095W, strain BCK1, hits give low values 0.983 and 0.999 | locus YJL115W, strain asf1, hits give low values 0.987 | locus YJL129C, strain trk1, hits give low values 0.928 | locus YJL134W, strain LCB3, hits give low values 1.01 | locus YJL154C, strain vps35, hits give low values 0.971 | locus YJL164C, strain tpk1, hits give low values 0.995 | locus YJL166W, strain qcr8, hits give low values 1 | locus YJL168C, strain set2, hits give low values 0.987 | locus YJL187C, strain SWE1 (second series), hits give low values 1.01 | locus YJL187C, strain SWE1, hits give low values 1.01 | locus YJR043C, strain POL32, hits give low values 1.01

Source: PubChem BioAssay AID1159580 (chemical genetic matrix, 2015)
